Each sequence was assayed against ERCC8 (assay: pooled miR-30 sensor sort-seq; sequence = guide strand). Details: shRNA.
Further: reference of the scale not given here.

Row | Sequence | sensor-assay potency score (higher = more potent)
1 | TTGACTGAAATACACAGCAGTC | -0.992
2 | TTGACTAAATAAACTATACAGA | -1.03
3 | TAATCAAACATCCTGATGCTCT | -0.532
4 | TCTAGTACCAACTGCTACCAAA | -1.28
5 | TCTACTGTCAGCACTTGCTGTT | 0.468
6 | TCTGTCTTTATTTAATTCCAGT | -1.2
7 | TATAGTTCATAAAATCTGCTGA | 0.347
8 | TTTGACTGAAATACACAGCAGT | 0.0965
9 | TTGAAAAAAACACAGTCTCATT | -1.3
10 | TTGTTGTAGTCTCATCATCATC | -1.65
11 | TTCGATTATCTGTACCAACAGT | -0.994
12 | TCTTTCAACATCTCTGTCTTTA | 0.0508

The sequences below were run against ERG in the same assay as above. Details: shRNA.

Row | Sequence | sensor-assay potency score (higher = more potent)
13 | TATTGCTTTAGTTTCATCCCAG | -0.25
14 | TACATTTCTTAAGACCACTTTC | -0.508
15 | TAAAATGGCATTATAAACGGTA | -0.0295
16 | TTCTAGCATGCATTAACCGTGG | -0.659
17 | TTCTTTGGCACTTTGTCCTTAA | -0.383
18 | TTTCTAGCATGCATTAACCGTG | -0.322
19 | TTCTCCTCCATGTAGCTGCCGT | -0.46
20 | TAAGACTTCAGTAACTCCCTCC | 0.34
21 | TTCTGTAGTAAGACTTCAGTAA | 0.212
22 | TTACATTCCATTTTGATGGTGA | 0.928
23 | TAAATCTGTGTTTCTAGCATGC | 0.0224
24 | TTTCTTTGGCACTTTGTCCTTA | 0.442
25 | TTGAGACAGCCAATCCTGCTGA | 0.276
26 | TTATCGTAGTTCATGTTGGGTT | -0.512
27 | TATTCGTGACATTTTTAGCATC | -1.17
28 | TTTTGATTCATGTTCTCCGATA | -0.485
29 | TAACAAGATGTTGACGTCTGGA | 0.51
30 | TAGCATGCATTAACCGTGGAGA | -0.638
31 | TTCTTGTCATAGTAGTAACGGA | -1.05
32 | TAAGACTTCATGCTTCTACATA | -1.33
33 | TCTTGTCATAGTAGTAACGGAG | -1.01
34 | TCATCTTGGAAGTCTGTCCATA | -0.884
35 | TGCTTCTACATACACTGTCTTT | -1.13
36 | TGGAAGTCGAACTTGTAGGCGT | 0.335

The sequences below were run against ERICH1 in the same assay as above. Details: shRNA.

Row | Sequence | sensor-assay potency score (higher = more potent)
37 | TTCTTTGATTTATGCTTCCTAA | -1.05
38 | AATTGTATCATCTTCCTCGCTG | 0.524
39 | TTTTTTGTTAAAGAGGAGCTGT | 0.195
40 | TCTCTCAGTATCTTGCAGGAGC | -0.55

Source: the OligoGym collection
